Test [1] is described as follows: phospholipid biosynthesis inhibitors in animal cells, primary screen, cell-based, LOPAC library, screen 4 (AID 1347384; call rule not given here). The note with it: phospholipid biosynthesis inhibition screen, at 10 µM.
Test [2] is described as follows: survival rescue of mitochondrial mutant cells in low glucose, primary screen, MELAS cybrids, Rieske KO mouse fibroblasts, CellTiter-Glo (AID 1508586).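 Also: z relative to plate mean and SD of compound and empty wells.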
In test [3] the target is NAD(+) hydrolase SARM1 (Homo sapiens) (UniProt Q6SZW1). As to the kind of experiment: SARM1 TIR NADase inhibitors, cell lysate, NAD-Glo luminescence (AID 1508614;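 active = compound whose remaining NAD level is above about 45 nM, limit read from the data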;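 also: higher remaining NAD means stronger inhibition of SARM1 NADase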). Particulars: SAM-TIR HEK293T lysate NADase, at 1 µM, stronger effect = higher value.
Chain of NAD(+) hydrolase SARM1 (Homo sapiens) (Q6SZW1 whole entry, looked up, the tested form may be a part): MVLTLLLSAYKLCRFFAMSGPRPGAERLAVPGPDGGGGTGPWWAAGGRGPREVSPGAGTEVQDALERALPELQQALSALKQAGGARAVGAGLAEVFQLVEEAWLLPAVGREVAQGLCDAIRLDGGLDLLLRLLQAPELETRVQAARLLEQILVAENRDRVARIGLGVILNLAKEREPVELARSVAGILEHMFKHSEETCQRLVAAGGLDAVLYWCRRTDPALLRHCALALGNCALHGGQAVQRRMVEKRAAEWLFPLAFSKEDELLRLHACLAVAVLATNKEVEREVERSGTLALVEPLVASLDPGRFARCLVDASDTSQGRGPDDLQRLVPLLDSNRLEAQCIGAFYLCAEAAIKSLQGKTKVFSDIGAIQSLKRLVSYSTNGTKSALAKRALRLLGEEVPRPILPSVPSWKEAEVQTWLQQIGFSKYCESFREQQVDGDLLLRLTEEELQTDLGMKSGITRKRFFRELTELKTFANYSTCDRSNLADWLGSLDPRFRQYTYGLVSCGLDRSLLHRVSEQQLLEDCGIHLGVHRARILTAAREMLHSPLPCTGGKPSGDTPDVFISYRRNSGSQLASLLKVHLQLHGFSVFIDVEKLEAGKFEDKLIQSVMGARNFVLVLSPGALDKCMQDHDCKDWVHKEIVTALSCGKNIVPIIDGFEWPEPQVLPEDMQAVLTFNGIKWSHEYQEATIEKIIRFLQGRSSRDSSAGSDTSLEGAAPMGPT
In test [4] the target is Mitogen-activated protein kinase 7 (Homo sapiens) (UniProt Q13164). As to the kind of experiment: ERK5 transactivation activators in reporter cells, primary screen, cell-based, HTS (AID 1508626;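 active = luciferase signal above three times the same-plate solvent-only control wells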;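 also: luciferase driven by Gal4-ERK5 fusion binding five Gal4 sites before minimal TATA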). Particulars: HeLa Gal4-ERK5 transactivation, 18 h, at 5 µM, stronger effect = higher value.
Chain of Mitogen-activated protein kinase 7 (Homo sapiens) (Q13164 whole entry, looked up, the tested form may be a part): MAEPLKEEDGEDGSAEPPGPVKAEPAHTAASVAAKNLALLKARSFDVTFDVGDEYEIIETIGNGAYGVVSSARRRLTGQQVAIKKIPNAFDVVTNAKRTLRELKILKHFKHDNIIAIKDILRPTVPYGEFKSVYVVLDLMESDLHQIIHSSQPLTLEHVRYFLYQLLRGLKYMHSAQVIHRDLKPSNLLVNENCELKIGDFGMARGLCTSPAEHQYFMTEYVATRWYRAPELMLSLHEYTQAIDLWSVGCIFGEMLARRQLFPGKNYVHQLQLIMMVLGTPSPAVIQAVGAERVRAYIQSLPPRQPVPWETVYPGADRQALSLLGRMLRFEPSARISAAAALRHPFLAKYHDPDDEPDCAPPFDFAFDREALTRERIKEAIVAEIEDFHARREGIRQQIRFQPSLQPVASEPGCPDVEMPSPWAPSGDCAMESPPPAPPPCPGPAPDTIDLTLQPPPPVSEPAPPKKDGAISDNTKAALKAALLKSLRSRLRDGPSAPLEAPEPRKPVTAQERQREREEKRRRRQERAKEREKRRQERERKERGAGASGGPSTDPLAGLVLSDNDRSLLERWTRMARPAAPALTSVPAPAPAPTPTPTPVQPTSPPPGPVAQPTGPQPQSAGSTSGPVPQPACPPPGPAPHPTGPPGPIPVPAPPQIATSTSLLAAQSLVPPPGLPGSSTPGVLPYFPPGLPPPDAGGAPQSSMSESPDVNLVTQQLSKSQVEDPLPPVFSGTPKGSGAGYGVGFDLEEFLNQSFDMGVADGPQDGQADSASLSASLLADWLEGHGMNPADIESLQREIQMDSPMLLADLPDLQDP
A short description of test [5]: viability rescue of complex I mutant cybrids, primary screen, cell-based, galactose medium, ATP luminescence (AID 1645843;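 active = z-score of at least 1.8 in each of two replicates, scored against plate mean and spread of sample wells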;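 also: positive z means more ATP and so rescue of galactose-driven cybrid death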). The note with it: complex I mutant cybrid cells, 72 h, stronger effect = higher value.
The mark [6] stands for this setting: MELAS cybrid survival, CellTiter-Glo 48 h, stronger effect = higher value.
[7] abbreviates: Rieske KO mouse fibroblast survival, CellTiter-Glo 72 h.

Each structure is given as a SMILES string. Where “and” joins values, the source holds several entries; their conditions need not be identical. Equal values may be shown once. Calls of active or inactive are those of the source.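 The calls were made as follows, unless noted: active = mean z-score across replicates of 1.96 or higher in either the MELAS or the Rieske mutant cell line; inactive = the rest.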

20 compounds from PubChem BioAssay can be followed below.

On to `CN1CCN(C2=Nc3ccccc3Oc3ccc(Cl)cc32)CC1`, for which, in test [1], the compound was called inactive. The z-score in test [2] (setting [6]) is -0.155 (inactive) and 0.0915 (inactive); in test [2] (setting [7]), -0.224 and 0.0483; in test [5], -0.48 (inactive) and -0.015 (inactive). For the same compound, the remaining NAD in test [3] was 10 nM (inactive). Further, the luciferase signal in test [4] is 132 AU (inactive).

On to `NC(N)=NC(=O)Cc1c(Cl)cccc1Cl`, for which the compound was called inactive in test [1]. Further, the z-score is -0.203 (inactive) and -0.668 (inactive) in test [2] (setting [6]); 0.336 and -1.29 in test [2] (setting [7]); -0.06 (inactive) and -0.17 (inactive) and -0.035 (inactive) in test [5]. In addition, the remaining NAD in test [3] is 10 nM (inactive).

`COCCc1ccc(OCC(O)CNC(C)C)cc1` (configuration not stated): the compound was called inactive in test [1]. The z-score in test [2] (setting [6]) is -0.374 (inactive) and 0.559 (inactive) and -0.0156 (inactive); in test [2] (setting [7]), -0.175 and -0.344 and -0.724; in test [5] it was 0.4 (inactive) and 0.695 (inactive). Further, the remaining NAD in test [3] was 10 nM (inactive). The luciferase signal in test [4] was 40 AU (inactive).

Turning to `COC(=O)[C@H]1[C@H]2C[C@@H]3c4[nH]c5cc(OC)ccc5c4CCN3C[C@H]2C[C@@H](OC(=O)c2cc(OC)c(OC)c(OC)c2)[C@@H]1OC`, the outcome in test [1] was inactive. Also, the z-score in test [2] (setting [6]) is 0.355 (inactive); in test [2] (setting [7]), 1.28; in test [5], -0.19 (inactive) and -0.39 (inactive). Also, the remaining NAD in test [3] was 10 nM (inactive). Further, the luciferase signal in test [4] is 64 AU (inactive).

As to `OCCOCCN1CCN(C2=Nc3ccccc3Sc3ccccc32)CC1`, the z-score in test [2] (setting [6]) is -0.365 (inactive) and 0.666 (inactive) and 0.0103 (inactive); in test [2] (setting [7]) it was -0.209 and 0.244 and 1.08; in test [5] it was -0.095 (inactive) and 0.115 (inactive). Moreover, the remaining NAD in test [3] is 10 nM (inactive). Further, the luciferase signal in test [4] is 48 AU (inactive).

For `CC(=O)Oc1c(C)c(C)c2c(c1C)CC[C@@](C)(CCC[C@H](C)CCC[C@H](C)CCCC(C)C)O2`, in test [3], the remaining NAD is 10 nM (inactive).

For `CC(=O)Nc1cccc(O)c1`, in test [3], the remaining NAD was 10 nM (inactive). Further, the luciferase signal in test [4] is 64 AU (inactive).

For the compound `Cc1c(C(=O)O)c(O)cc2c1C(=O)c1c(O)c([C@@H]3O[C@H](CO)[C@@H](O)[C@H](O)[C@H]3O)c(O)c(O)c1C2=O`, the luciferase signal in test [4] is 52 AU (inactive).

`Oc1cc(O)c2c(c1)O[C@H](c1ccc(O)c(O)c1)[C@H](O)C2`: the luciferase signal in test [4] is 20 AU (inactive).

Turning to `C[C@]12CCC(=O)C=C1CC[C@@H]1[C@@H]2[C@@H](O)C[C@@]2(C)[C@H]1CC[C@]2(O)C(=O)COP(=O)(O)O`, the remaining NAD in test [3] is 10 nM (inactive). The luciferase signal in test [4] is 72 AU (inactive).

Turning to `O=C(CCCN1CCN(c2ccccn2)CC1)c1ccc(F)cc1`, the z-score is -0.275 (inactive) and -0.83 (inactive) and 0.232 (inactive) in test [2] (setting [6]); -0.169 and 0.0955 and 0.456 in test [2] (setting [7]); -0.625 (inactive) in test [5]. Moreover, the remaining NAD in test [3] was 10 nM (inactive). Moreover, the luciferase signal in test [4] is 92 AU (inactive).

On to `Cc1ncc([N+](=O)[O-])n1CC(O)CCl` (configuration not stated), for which the z-score in test [2] (setting [6]) was -0.127 (inactive) and -0.079 (inactive); in test [2] (setting [7]), -0.152 and -0.097; in test [5], 0.42 (inactive). In test [3], the remaining NAD was 10 nM (inactive). Moreover, in test [4], the luciferase signal is 36 AU (inactive).

Turning to `O=C1O[C@H](CO)[C@@H](O)[C@H](O)[C@H]1O`, the remaining NAD in test [3] is 10 nM (inactive). Moreover, in test [4], the luciferase signal was 16 AU (inactive).

As for `O=C(O)[C@@H](O)[C@H](O)[C@H](O)[C@@H](O)C(=O)O`, the luciferase signal in test [4] was 52 AU (inactive).

Regarding `C[C@@H]1CC[C@@]2(OC1)O[C@H]1C[C@H]3[C@@H]4CC[C@H]5C[C@@H](O)CC[C@]5(C)[C@H]4CC(=O)[C@]3(C)[C@H]1[C@@H]2C`, the luciferase signal in test [4] was 52 AU (inactive).

Take `C[C@@H]1C[C@H]2[C@@H]3CCC4=CC(=O)C=C[C@]4(C)[C@@]3(F)[C@@H](O)C[C@]2(C)[C@@]1(O)C(=O)COP(=O)(O)O`: in test [3], the remaining NAD is 10 nM (inactive). In test [4], the luciferase signal was 32 AU (inactive).

Take `COc1ccccc1OCC(O)CO` (configuration not stated): the z-score in test [2] (setting [6]) was -0.233 (inactive) and 0.795 (inactive) and 1.3e-05 (inactive); in test [2] (setting [7]) it was -0.0145 and 0.521 and -0.435; in test [5], 0.37 (inactive). Further, in test [3], the remaining NAD is 10 nM (inactive). In test [4], the luciferase signal was 160 AU (inactive).

In the case of `CCc1nn(CCCN2CCN(c3cccc(Cl)c3)CC2)c(=O)n1CCOc1ccccc1`, the z-score was -0.135 (inactive) and 0.202 (inactive) in test [2] (setting [6]); -0.202 and -0.42 in test [2] (setting [7]); -1.88 (inactive) and -0.63 (inactive) and -2.48 (inactive) in test [5]. Moreover, the remaining NAD in test [3] is 10 nM (inactive).

With `CC(=O)NCCCCCC(=O)O`, the remaining NAD in test [3] was 10 nM (inactive). In test [4], the luciferase signal was 76 AU (inactive).

On to `CN1CCC[C@@H]1CCO[C@](C)(c1ccccc1)c1ccc(Cl)cc1`, for which the z-score in test [2] (setting [6]) is -0.745 (inactive) and -0.186 (inactive); in test [2] (setting [7]) it was 0.0285 and -0.556; in test [5], -0.775 (inactive) and -1.7 (inactive). In addition, in test [3], the remaining NAD was 10 nM (inactive). Moreover, the luciferase signal in test [4] is 32 AU (inactive).
